# Results published in the supplement of paper PMC11417369.
# Over roughly 25,000 sequences, “ln(normalized median fluorescence intensity)” has its median near 9.7; the highest 2% begin near 11. The full list was thinned out, with the highest values kept by preference.
# Tested on: PfAP2-HC AP2 domain (GST-tagged)
# Assay: gcPBM binding intensity (ln(normalized median fluorescence intensity)); higher = stronger DNA binding
# Method in brief: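 Binding intensity is the highest Masliner-normalised natural-log median intensity over replicate spots in either probe orientation. To obtain it, GST-tagged P. falciparum DNA-binding domains made in E. coli were incubated for 1 h on an Agilent 4 × 180k array of primer-extended double-stranded 36-bp intergenic genomic probes plus negative controls. Detection used Alexa488 anti-GST antibody with scanning at 488 nm.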
row,Sequence,gcPBM binding intensity (ln)
1,AATATGTGAATATAATCACACACAATACGGAAACAC [CACACA_site8875],10.7
2,ATAGACAGCGCACAAACACACAAACACCCACCCACA [CACACA_site8043],10.1
3,AATACATAATAACATGTACACACATTCTTCTATAAA [CACACA_site9344],9.82
4,CGCGCACACGGACACACACACACACGGATATAAATA [CACACA_site7102],11.3
5,GAATACACCACGCACACACACTTGAGAAAAAATAAA [CACACA_site7747],10.3
6,ATATAAATATGTTCTGCACACAAATAAGTGTTTGAA [CACACA_site9291],9.79
7,ACAAATAAATAAATATGTACTTAATTATATAATTGA [XGTACX_site5626],9.5
8,CATAAATACAAATATACACACATATTTATATTTATA [CACACA_site7277],9.78
9,GAGTTTTAATGTAATAGTACTTTAATTATTATATAT [XGTACX_site4527],9.7
10,GATATGTACTAATACACACACATATATATATATATA [CACACA_site1022],10.2
11,GAAAAGTATAAAAAACGTACAAGTTTTATTTTCACA [XGTACX_site4604],9.58
12,CATATAAATAGACACACACACACATATAAATAAATA [CACACA_site7156],11.1
13,CGTAGCCGCACTAACACACACAAATATACGCAATCA [CACACA_site2898],10.1
14,TATGTTTTTCGGTATGCATGCATATGCTTAATAATA [TGCATGCA_site184],9.55
15,TATAAATAAAAACACACACACATATATATATATATA [CACACA_site2319],10.4
16,ATAATGTAAAATAAATGTACGCAATATATAAAAAAT [XGTACX_site5747],10.1
17,ATATTGACAGGAAAAATTTTCTTTGAATCTTTAAAA [CACACA_negctrl_site1191],9.29
18,TATATTATTCATTAAGCACACATTATTTTTATAATA [CACACA_site6056],9.69
19,TATATATATTTATGCACACAAAATATATTATATAAT [CACACA_site5955],9.67

row,Sequence,gcPBM binding intensity (ln)
1,AACAGACAAAGACACACACACATACATACATACATA [CACACA_site6351],10.4
2,ATGTCCTATATTAGTACACACATGAAAATATAAATA [CACACA_site7497],9.66
3,TATATATAGAAACACACACACACATATATATATATT [CACACA_site2539],11.3
4,TATTATTTGAGTAGTTGTACTCATTAATATATAAAA [XGTACX_site3468],9.35
5,ATTAGTATTAGATGATGTACATTTATATTGAAATAT [XGTACX_site8537],9.63
6,AAAACTATAAAAATTTTACACACTGTTTTTAAATAA [CACACA_site3667],9.57
7,ATTATTTTGTTTATTACATGCAGGTGTATATTACAG [TGCATGCA_site723],9.59
8,AAAAAAAAAAAACACACACACATATATATATATATA [CACACA_site732],11.1
9,AACATATACACGAACACACACACATATATATATATA [CACACA_site502],11.6
10,ATAAATATATTTCACGCACACACACCCCAAATAAAT [CACACA_site9272],10.4
11,ATTTTAATATAAAATACACACTACTATTATAAATAT [CACACA_site4917],9.64
12,ATGTAACACATATTTGGTACAGATAGATAAAAGTAT [XGTACX_site8291],9.87
13,ATACATATATATATATGTACACACATTAATAAAAAA [XGTACX_site6874],9.89
14,TGGTAATACACATACACACACACATACACATATATA [CACACA_site7312],11.4
15,AACGAAGCATAAAATGTTATGTATATATATAAATAT [TGCATGCA_negctrl_site304],9.79
16,ATATAAAGAAATTAATTTTTCAACAATAAAAATATA [CACACA_negctrl_site1262],9.35
17,AAAAAAAAAAAGCACACACACATATGCGTATATATA [CACACA_site954],10.9
18,AAAAACCATTCGCACACACACATAATCTATAATATA [CACACA_site6782],11.1
19,AATATAAAAATGTTTACACACACACCCAAATATATT [CACACA_site2511],10.2

row,Sequence,gcPBM binding intensity (ln)
1,ACCTAAAAGGTATAATATATAAATAAAAAAAAAAAT [CACACA_negctrl_site134],9.72
2,AAAAATTAAATAAATTTACACACTAATAATTACATA [CACACA_site8260],9.63
3,TGATAATAAGCATACACACACACACTAGAAAAAAAA [CACACA_site4558],11.5
4,TCTTTTTAAATATATACACACCGTGTCTACAGATAC [CACACA_site5784],9.88
5,AAAATATAATATAATGCACACATAAAAAAAAAAAAA [CACACA_site7989],9.84
6,TAAAGTATTACAACCACACACACACCGATATATTAT [CACACA_site9382],10.8
7,ATATCTAAATATATTACACACAGATATCTTCCTATA [CACACA_site3701],9.87
8,TAATATCATTTATGGGGTACCTCCTATTCTTATTTA [XGTACX_site1839],9.64
9,AAAAAAACAGAAAACACACAAATTATCTTATAATTA [CACACA_site6282],9.8
10,TATTTATATAGACACACACACATATATTTATATTTT [CACACA_site7240],10.4
11,CTCCATATGAAACACACACACAAATGAAAAAAATAT [CACACA_site3018],11
12,AAATGAATAAAATTTATTTATAAAAGAAAAATCACA [GTGCAC_negctrl_site225],9.57
13,TACAAAAGCTATAACATTCACCACATTATAAAAATA [CACACA_negctrl_site1112],9.78
14,TTTTAAGAAAAAAAATGTACACATGAAAATAGTGAA [XGTACX_site5898],9.5
15,CACAACATATATATATATATATATATATATATGTGT [CACACA_negctrl_site28],9.39
16,ATATAATATATATATAAACACACAAAAAAAATTATA [CACACA_site8434],9.97
17,CACACCCACCAACACACACACACACCCACCCATATA [CACACA_site366],11
18,CATATACACGAACACACACACATATAAATAAATATA [CACACA_site6379],10.6
